# An excerpt weighted towards active compounds, which were near 5.4% of everything screened.
# Calb FLC – C. albicans growth modulation with fluconazole; C. albicans CaCi-2 (fluconazole-resistant clinical isolate) + fluconazole, Alamar Blue growth, 48 h; growth inhibition, % (no concentration beside the values); 300,000 tested, 0.57% active;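 active = growth inhibition above about 58% in most replicates, limit read from the data, passing the limit was not always enough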;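 also: all wells also contain fluconazole at 8 µg/ml as a sub-toxic cotreatment; 0% = median of DMSO wells and 100% = median of geldanamycin control wells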
# Mdm2-MdmX inh – human Mdm2/MdmX binding inhibition; inhibition, % at 8 µM; AID 485346; 330,000 tested, 3% active; SaOS-2 split-luciferase Mdm2/MdmX complementation, luminescence; O15151+Q00987;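 active = inhibition of at least 50% at 8 µM in the primary screen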
# Target sequence (O15151 whole entry, looked up): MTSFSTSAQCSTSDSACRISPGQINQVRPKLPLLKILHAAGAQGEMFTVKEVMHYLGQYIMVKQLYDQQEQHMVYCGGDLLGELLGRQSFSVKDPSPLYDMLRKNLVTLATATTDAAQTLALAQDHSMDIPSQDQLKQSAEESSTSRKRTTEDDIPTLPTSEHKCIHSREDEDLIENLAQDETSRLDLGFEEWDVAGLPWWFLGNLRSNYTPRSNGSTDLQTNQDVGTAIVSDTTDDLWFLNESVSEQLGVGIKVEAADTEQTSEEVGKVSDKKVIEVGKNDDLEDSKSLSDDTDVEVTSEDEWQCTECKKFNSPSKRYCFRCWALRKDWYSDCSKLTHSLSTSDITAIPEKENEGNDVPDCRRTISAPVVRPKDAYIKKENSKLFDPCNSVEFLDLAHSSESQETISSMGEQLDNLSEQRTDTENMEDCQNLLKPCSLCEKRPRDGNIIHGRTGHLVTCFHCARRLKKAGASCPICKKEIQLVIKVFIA
# Target sequence (Q00987 whole entry, looked up): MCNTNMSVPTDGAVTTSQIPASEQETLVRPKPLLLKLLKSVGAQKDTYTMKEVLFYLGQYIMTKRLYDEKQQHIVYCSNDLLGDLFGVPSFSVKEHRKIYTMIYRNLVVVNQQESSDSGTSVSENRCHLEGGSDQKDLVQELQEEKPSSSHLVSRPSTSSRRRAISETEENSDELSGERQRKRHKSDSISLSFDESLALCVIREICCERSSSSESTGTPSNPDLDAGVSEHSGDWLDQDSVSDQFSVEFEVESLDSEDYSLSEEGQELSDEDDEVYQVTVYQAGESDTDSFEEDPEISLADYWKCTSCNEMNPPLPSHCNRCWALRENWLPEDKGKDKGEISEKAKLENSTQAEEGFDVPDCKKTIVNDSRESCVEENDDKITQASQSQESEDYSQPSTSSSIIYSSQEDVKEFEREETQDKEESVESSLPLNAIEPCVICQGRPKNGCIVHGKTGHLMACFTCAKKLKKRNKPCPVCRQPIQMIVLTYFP
# MPTP inh – blocks calcium-induced mitochondrial swelling; AID 602449; isolated mouse mitochondria, Ca2+ swelling absorbance, 30 min; inhibition, % at 10 µM; 360,000 tested, 1.4% active;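 active = inhibition of 50% or more, scaled per plate between neutral and stimulator controls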;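 also: 0% = DMSO wells given calcium and 100% = 1 mM EGTA wells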
# SKKanGAS inh – blocks kanamycin growth of S. pyogenes SKKanGAS strain | BacTiter-Glo, 6 h | inhibition, % at 7.5 µM | 300,000 tested, 1.3% active | AID 1662;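 active = mean replicate score, as percent of positive control median, at least 50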;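 also: strain carries kanamycin resistance gene driven by streptokinase promoter and grows in 40 µg/ml kanamycin; loss of luminescence reflects streptokinase promoter inhibition or plain growth inhibition; 0% = median of DMSO wells and 100% = positive control at its reference dose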
# Beta apoptosis – beta cell apoptosis inhibition. INS-1E cytokine-induced death, ATP luminescence, 48 h; percent of positive-control rescue, neutral wells zero. 300,000 tested, 0.8% active. protection from apoptosis, % (no concentration beside the values);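 active = Every replicate reaches about 75%, or at least half do and their mean reaches it too, limit read from the data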;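 also: 0% = cytokine-treated negative control wells and 100% = positive control rescue; higher means more ATP so stronger rescue from cytokine killing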
# CSC inhib – cancer stem cell inhibition; cancer stem cell-like cells viability, luminescence; inhibition, % at 7.5 µM; 300,000 tested, 1.1% active; in the data active = inhibition above about 75%; tested in HMLE shEcad cells
# Mdm2 MdmX conf – confirmation of human Mdm2/MdmX interaction inhibitors. shares compounds with Mdm2-MdmX inh. Mdm2-MdmX binding, luminescent assay. inhibition, % at 8 µM. 10,000 tested, 55% active. AID 489028; in the data active = inhibition above about 40%
# FLuc counter – counter-screen for Mdm2/MdmX inhibitors: full-length luciferase | shares compounds with Mdm2-MdmX inh | SaOS-2 full-length luciferase counterscreen, luminescence | inhibition, % at 8 µM | 6,200 tested, 77% active | AID 504607;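 active = mean inhibition at 8 µM reaching about 37%, which flags the compound as non-specific, limit read from the data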;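 also: p53-null SaOS-2 cells with luciferase driven by a doxycycline-inducible promoter; compound on cells about two nights before reading with doxycycline added after day one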
# * = called active by the depositor; ? = inconclusive; . = not tested or not shown.
SMILES,Calb FLC,Mdm2-MdmX inh,MPTP inh,SKKanGAS inh,Beta apoptosis,CSC inhib,Mdm2 MdmX conf,FLuc counter
Cc1ccc2cc(CN(Cc3ccc(F)cc3)Cc3nnnn3C3CCCC3)c(=O)[nH]c2c1,?,7.4,4.2,3.0,0.8,21.0,.,.
Cc1ccccc1Cn1nc(C)c(NC(=O)c2noc3c2CCCC3)c1C,29.7,4.9,1.2,4.5,-1.1,-13.7,.,.
C=CCNC(=S)NCCO,-1.2,-3.5,-1.1,-5.2,2.0,5.4,.,.
O=C(CN1CCN(Cc2ccccc2F)C1=O)NCc1cccnc1,-5.0,-0.2,-3.0,-3.3,-2.2,4.8,.,.
S=C(NCc1ccc2[nH]c3c(c2c1)CCCC3)Nc1ccccc1Cl,-2.2,64.2*,2.8,1.8,8.6,.,29.4,.
COc1cccc(OC)c1C(=O)NC(=S)NCc1ccccc1,3.4,25.1,0.4,-12.6,-0.9,-15.4,.,.
O=C(c1ccccc1)C(CCC(CN1CCOCC1)C(=O)c1ccccc1)CN1CCOCC1 (configuration not stated),9.7,94.9*,1.1,-7.6,94.6*,31.2,64.5*,50.5*
CC(C)N(CC#CCC1(O)c2ccccc2-c2ccccc21)CCO,-13.6,-1.1,0.5,-3.1,-8.6,-5.9,.,.
CC(C)c1cc(C(=O)N2CCCC(N3CCN(c4ccccc4F)CC3)C2)nc(N)n1 (configuration not stated),-7.1,3.4,1.1,1.8,.,-21.0,.,.
COc1ccc(S(=O)(=O)N2CCCCCC2)cc1C(=O)N(C)Cc1ccc(C(C)(C)C)cc1,3.6,53.3*,0.0,3.5,21.6,12.7,11.5,.
Oc1c(C(c2ccccn2)N2CCC(Cc3ccccc3)CC2)cc(Cl)c2cccnc12 (configuration not stated),105.0*,55.7*,.,74.9*,16.4,.,38.0,33.2
Oc1ccc(-c2nc3c4c(ncn3n2)-c2ccccc2CC42CCCC2)cc1,2.8,77.8*,18.2,95.4*,-5.1,-5.7,6.5,.
COc1ccc(OC)c(C2C(C(=O)c3ccco3)=C(O)C(=O)N2Cc2cccnc2)c1 (configuration not stated),.,3.5,0.5,2.8,-6.3,-1.9,.,.
NC(=O)c1sc2nc3c(c(-c4ccco4)c2c1N)CCC3,?,76.9*,0.4,-1.5,-51.5,-13.1,55.0*,24.9
Cc1nc(C(=O)O)cc2c1[nH]c1ccccc12,-5.5,5.8,-0.2,3.5,-5.8,-11.1,.,.
COc1cc(NS(C)(=O)=O)ccc1Nc1c2ccccc2nc2ccccc12,.,89.2*,1.0,.,69.1,102.0*,73.2*,59.4*
COc1cc(C(=O)N/N=C/c2cc([N+](=O)[O-])cs2)cc(OC)c1OC,11.3,33.6,-0.3,-2.7,27.2,51.6,.,.
N=c1sccn1CC(=O)Nc1cccc(S(=O)(=O)N2CCCCCC2)c1,-23.3,7.7,1.2,-5.6,12.4,0.7,.,.
N#CC1=C2Sc3ccccc3N2CCCC1=O,-3.8,-6.0,-0.9,-1.9,2.0,-3.0,.,.
Cc1cnn(-c2cc(N/N=C/c3cccc(F)c3)ncn2)c1,-11.9,75.1*,-0.6,-3.9,-6.0,-14.0,25.6,.
Cc1cc(C(=O)NC2CCCc3c2cnn3-c2cccc(C)c2C)no1 (configuration not stated),-4.5,93.5*,2.1,9.8,.,-2.4,94.4*,23.6
O=C(CCNC(=O)C1CCN(S(=O)(=O)c2ccccc2)CC1)NCc1ccc(Cl)cc1Cl,-4.5,18.8,-1.4,-2.2,.,-7.9,.,.
CC(C(=O)Nc1ccc(S(N)(=O)=O)cc1)N1CCc2ccccc21 (configuration not stated),-4.8,-0.1,0.1,-0.4,0.5,-1.6,.,.
COc1ccc(NC(=O)c2nnn(CC(=O)Nc3ccccc3OC)c2N)c(OC)c1,-6.6,67.7*,0.3,0.4,-2.5,-0.3,-2.3,.
Cc1cccc(C)c1NC(=O)CSc1nc(C)c(CC(=O)c2ccc(Br)cc2)c(C)c1C#N,-4.9,84.5*,0.6,0.4,37.0,7.5,63.2*,95.9*
SMILES,Calb FLC,Mdm2-MdmX inh,MPTP inh,SKKanGAS inh,Beta apoptosis,CSC inhib,Mdm2 MdmX conf,FLuc counter
Cc1cccc(/C=C/C(=O)c2ccc(NC3=NCCCS3)cc2)c1,.,86.1*,16.3,.,8.9,43.5,57.8*,57.4*
COC(=O)c1cnc2c(c(C)nn2C)c1OC,0.5,19.4,-0.5,-7.9,1.6,-16.2,.,.
COc1ccc(NC(=O)C(Cc2ccccc2)n2cccc2)cc1OC (configuration not stated),2.3,9.5,2.0,-0.9,5.7,-1.7,.,.
CCOC(=O)C(C)N1C(=O)S/C(=C/c2ccc3c(c2)n(C)c(=O)n3C)C1=O (configuration not stated),-3.2,51.0*,-3.8,0.8,-16.9,5.6,19.2,.
COc1ccc(NC(=S)N2CCC(C(=O)c3ccc(C)cc3)CC2)cc1,-5.9,14.8,-0.5,-2.1,2.5,1.3,.,.
CC(C)=Cc1oc2ccc([N+](=O)[O-])cc2c1N1CC(C)OC(C)C1 (configuration not stated),2.8,3.1,2.5,-0.2,-3.7,-9.0,.,.
Cc1cccc(N2CCN(S(=O)(=O)c3ccc4c(c3)n(C)c(=O)c(=O)n4C)CC2C)c1 (configuration not stated),-2.0,67.8*,5.1,2.6,-4.1,4.5,-24.2,.
Cc1ccc2c(c1)C(=O)C(=O)N2Cc1ccc(Cl)cc1,.,67.7*,-0.9,.,-2.6,40.0,23.6,.
O=C(CN1CCN(c2ccccc2Cl)CC1)NC1CCCc2ccccc21 (configuration not stated),-16.4,5.7,3.9,-22.2,2.0,-7.0,.,.
Cn1c(Sc2ccc(Br)cc2)c(C=O)c2ccccc21,0.3,83.6*,1.3,18.0,7.6,-13.3,72.0*,53.4*
Cc1sc(NC(=O)c2ccco2)nc1-c1ccc2c(c1)CC(C)N2C(=O)C1CC1 (configuration not stated),6.1,84.9*,-2.8,23.9,26.8,57.8,54.8*,53.4*
Oc1c(N=NC(=S)Nc2ccccc2F)c2ccccc2n1Cc1ccccc1F,10.1,64.0*,0.5,79.0*,45.9,.,48.1*,46.3*
CCCCn1c(N)c(N(CCC(C)C)C(=O)CSc2nc3ccccc3s2)c(=O)[nH]c1=O,.,.,0.5,.,.,.,.,.
COc1ccc(C(=O)O/N=C(\N)Cc2ccc(Cl)cc2)cc1OC,12.6,99.8*,-4.5,-1.7,9.8,-13.3,92.8*,41.8*
CCN1C(=O)c2cccc3c(S(=O)(=O)N4CCC(C)CC4)ccc1c23,.,82.8*,-0.4,.,-9.3,-11.9,42.5*,82.7*
Cn1nnnc1Sc1ncnc2scc(-c3cc4ccccc4o3)c12,.,100.3*,-0.9,.,88.9*,115.3*,99.4*,51.2*
CC(=O)c1c(C)[nH]c(C(=O)OCC(=O)Nc2cc(C(F)(F)F)ccc2N2CCOCC2)c1C,-11.1,51.1*,1.5,7.6,7.1,-4.7,31.8,.
Brc1ccc(-c2nnc3sc(CNCc4ccc5c(c4)OCO5)cn23)cc1,-6.3,-19.2,-0.7,-5.2,-10.1,19.2,.,.

# Compound activity deposited in PubChem BioAssay by several laboratories.
